Among the data in PubChem BioAssay (NCI) are growth values, retold here.

Values joined by “and” are separate entries in the source; they are usually repeats but may differ in a detail not shown here. Equal values may be shown once. About 83,000 compounds went through this panel and 20% of them were active in at least one assay; those are over-represented in the sample as a whole.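 Cells were grown in 96-well plates and exposed to the test compound at a single concentration for 48 hours; results are reported as percent growth, with values below 10 considered active.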 Active and inactive are the calls of the source.

For this experiment, the system named is MDA-MB-468 breast. Briefly: NCI-60 one-dose screen, 48 h (100 = growth as untreated, 0 = no growth, -100 = all killed). The conditions noted are these: 10 µM unless noted.
As for `CCN(CC)S(=O)(=O)c1cccc(-c2ccc3c(NC(=O)C4CC4)n[nH]c3c2)c1`, the growth was 6.55% [6.25 µM] (active).

`N#Cc1cccc(NC(=O)c2cc(-c3ccc(F)cc3F)ccc2O)c1`: the growth is -4.46% (active) and -3.84% (active).

`CCN(CC)CCn1nc2c3c(cccc3c1=O)-c1ccccc1-2`: the growth was 25.9% (inactive).

As to `CN1CCN(C(=O)[C@@]2(C)CC[C@]3(C)CC[C@]4(C)C(=CC[C@@H]5[C@@]6(C)CCC(=O)NC(C)(C)[C@@H]6CC[C@]54C)[C@@H]3C2)CC1`, the growth is 13.5% (inactive).

Take `O=C1NN(C(=O)c2ccc(Cl)cc2)C(c2ccccc2)=N/C1=C\c1ccc(F)cc1`: the growth is 67.9% (inactive).

As to `COc1cc2nc(Cl)nc(NCCO)c2cc1OC`, the growth is 99.2% (inactive).

Take `Nc1nc2ccc3[nH]ncc3c2c2c1CCCC2`: the growth was -46.8% (active).

As to `Clc1ccc(N/N=C(\c2ccccc2)c2ccccn2)nc1`, the growth is -24.9% (active).

Regarding `COc1ccc2c(C3=C(c4c[nH]c5ccccc45)C(=O)N(O)C3=O)coc2c1`, the growth was 88.6% (inactive).

`COc1cc(C2CC(=O)Nc3c2c(C)nn3-c2nc3ccccc3[nH]2)cc2c1OCC(=O)N2` (stereo not given): the growth is 57.1% (inactive).

Take `Nc1cccc(NC(=O)C(=O)Nc2cccc(N)c2)c1`: the growth was 117% (inactive).

`O=C1/C(=C/c2ccc(F)cc2)COc2ccc(O)cc21`: the growth was 86.4% (inactive).

Consider `O=C(O)C[C@H](O)C[C@H](O)/C=C/c1c(C2CC2)nc2ccccc2c1-c1ccc(F)cc1`, for which the growth was 75.1% (inactive).

Consider `O=C(NNc1nc2cc(F)c(F)cc2n2cccc12)c1cnccn1`, for which the growth was 17.5% (inactive).

With `COc1ccc(-c2cc(-c3ccccc3)nc(SCCCCCCC(=O)NO)n2)cc1`, the growth was 64.1% (inactive).

`COc1cc2oc(-c3cccc(C(=O)Nc4ccc(C#N)cc4)c3)cc(=O)c2c(O)c1OC`: the growth was 77.3% (inactive).

As to `CCN(CC)c1cc(C)c2cc(NC(=O)c3cccc(OC)c3)ccc2n1`, the growth was 83.9% (inactive).

For `COC(=O)/C=C1/SC(=Nc2ccc(C)cc2)N(CCc2c[nH]c3ccc(O)cc23)C1=O`, the growth is 48% (inactive).

As to `CCOC(=O)N1C/C(=C/c2ccc(OC)cc2)C(=O)/C(=C/c2ccc(OC)cc2)C1`, the growth is -28.9% (active).

On to `CC(=O)C(CO)C(=O)Nc1ccccc1` (stereo not given), for which the growth is 104% (inactive).

In the case of `CCc1c2c(nc3ccc(OCc4ccc(B(O)O)cc4)cc13)-c1cc3c(c(=O)n1C2)COC(=O)[C@]3(O)CC`, the growth was -48.4% (active).

For `COc1ccc(C2(O)CCCCC2)cc1`, the growth is 95.2% (inactive).

Turning to `Nc1nc(Nc2ccccc2)c(C=Nc2ccccc2)c(=O)[nH]1`, the growth was 99.6% (inactive).

`O=C(O)c1cn(C2CC2)c2cc(N3CCN(C(=O)N/N=C/c4ccccc4)CC3)c(F)cc2c1=O`: the growth is 83.7% (inactive).

`CC(C)Cc1ccc(C(C)C(=O)NCc2ccc(Cn3c(=O)sn(CCCCl)c3=O)cc2)cc1` (stereo not given): the growth is 80.8% (inactive) and -83.8% (active).

For the molecule `O=C(NCc1ccccc1)Nc1ccccc1CNc1nc(Nc2ccc(OCCN3CCCC3)cc2)ncc1Cl`, the growth is 74.5% (inactive).

Turning to `O=c1[nH]c(=O)c2[nH]c(=O)[nH]c2[nH]1`, the growth is 85.6% (inactive).

On to `CC1=Cc2ccccc2OC12C=Cc1ccccc1O2` (stereo not given), for which the growth is 97% (inactive).

On to `COc1ccc(C(=O)C(CN(C)C)c2ccccc2)cc1` (stereo not given), for which the growth was -58.5% (active).

Take `Nc1cc(N)c2cccnc2c1O`: the growth was 48.2% (inactive).

On to `C#Cc1nc2ccccc2c(=O)[nH]1`, for which the growth was -46.9% (active).

With `O=C(O)c1ccccc1C(=O)OC1CCCC2CCCC21` (stereo not given), the growth was 102% (inactive).

On to `Cc1ccc2nc(C)c(-c3nnc(SCc4ccc(C#N)cc4)o3)n2c1`, for which the growth was 87.5% (inactive).

Turning to `CC(C)CNCC(=O)Nc1ccc(Cc2ccc(NC(=O)CNCC(C)C)cc2)cc1`, the growth was 79.5% (inactive).

In the case of `COC1=C(Br)C(=O)C(OC)=C(Br)C1=O`, the growth was 89.2% (inactive).

Turning to `NC(=O)c1c(Nc2ccccc2)nn2cc(-c3nc4ccccc4s3)c(N)nc12`, the growth is 101% (inactive).

`CC1(C)CC[C@]2(C(=O)O)CC[C@]3(C)C(=CCC4[C@@]5(C)C[C@@H](O)[C@@H]6OC(c7cccc([N+](=O)[O-])c7)OC[C@@]6(C)C5CC[C@]43C)C2C1` (stereo not given in full): the growth is 76% (inactive).

On to `O=C(O)CSCc1nc2ccccc2[nH]1`, for which the growth is 118% (inactive).

As for `O=C(c1cnn2c1NC(c1ccc(F)cc1)C2)N1CCCCC1` (stereo not given), the growth was 107% (inactive).

Regarding `CC(C)CCCCCOC(=O)c1ccccc1SSc1ccccc1C(=O)OCCCCCC(C)C`, the growth is 109% (inactive).
